KCNQ2 pot – enhances the rat KCNQ2 potassium channel | actives 0.54% (n = 310,000) | CHO-K1 KCNQ2, FluxOR thallium flux fluorescence; stronger effect = higher value | B-score at 10 µM | AID 2239;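 active = fluorescence ratio B-score at least 3 SD of library B-scores, with initial fluorescence B-score within 3 of them, cut at about 5.3 in these data; same plate scores as AID 2156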;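 also: B-score of peak minus minimum over baseline fluorescence ratio after K+ and Tl+ stimulus; positive B-score means potentiation of KCNQ2 with more thallium influx and brighter signal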
Target sequence (O88943 whole entry, looked up): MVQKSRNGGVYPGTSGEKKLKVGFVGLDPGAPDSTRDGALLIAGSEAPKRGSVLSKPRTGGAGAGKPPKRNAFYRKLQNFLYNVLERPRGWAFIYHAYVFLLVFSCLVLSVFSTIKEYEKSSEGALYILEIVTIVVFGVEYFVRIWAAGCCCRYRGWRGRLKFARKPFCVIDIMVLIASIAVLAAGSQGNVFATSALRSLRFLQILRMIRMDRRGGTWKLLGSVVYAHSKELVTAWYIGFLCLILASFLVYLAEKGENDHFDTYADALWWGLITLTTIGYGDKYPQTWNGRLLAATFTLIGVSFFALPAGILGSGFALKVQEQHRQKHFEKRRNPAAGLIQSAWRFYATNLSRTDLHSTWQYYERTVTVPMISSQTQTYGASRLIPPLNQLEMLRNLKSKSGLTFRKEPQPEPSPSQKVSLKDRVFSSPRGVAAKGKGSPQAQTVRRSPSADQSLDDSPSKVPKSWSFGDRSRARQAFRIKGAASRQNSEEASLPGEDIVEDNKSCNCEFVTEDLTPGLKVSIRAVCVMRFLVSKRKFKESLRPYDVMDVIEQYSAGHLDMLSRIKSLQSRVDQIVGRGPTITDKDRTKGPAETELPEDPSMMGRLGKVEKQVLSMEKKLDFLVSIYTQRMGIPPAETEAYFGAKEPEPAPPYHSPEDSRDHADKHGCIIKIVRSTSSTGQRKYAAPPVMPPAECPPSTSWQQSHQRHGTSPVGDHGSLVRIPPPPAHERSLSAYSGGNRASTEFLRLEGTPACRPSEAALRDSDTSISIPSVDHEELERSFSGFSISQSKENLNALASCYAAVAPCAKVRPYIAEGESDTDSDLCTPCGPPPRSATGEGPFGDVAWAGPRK
KCNQ2 inh – KCNQ2 (rat) channel inhibition | O88943 | CHO-K1 KCNQ2, FluxOR thallium flux, 20 min; stronger effect = lower value | B-score at 10 µM | actives 1.1% (n = 310,000) | AID 2156;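 active = fluorescence ratio B-score at most minus 3 library SDs, with starting brightness B-score within 2 library SDs, cut at about -5.5 in these data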
Starred values were filed as active, the others as inactive; i = inactive; x = no result given. Shown are actives, neighbours in structure and some others; about 1.6% of the full set was active somewhere.

SMILES | KCNQ2 pot | KCNQ2 inh
O=C(c1cnn2c(C(F)F)cc(-c3ccccc3)nc12)N1CCc2ccccc2C1 | -6.3 | -6.3*
OC(c1ccccc1)(C1CCCCC1)C(CN1CCOCC1)c1ccccc1 (configuration not stated) | -5.7 | -5.7*
COc1cccc2c1CCc1c-2nc2ccccc2c1C(=O)O | 0.66 | i
Cc1ccc(-c2cc(C(=O)NCCCN3CCOCC3)c3ccccc3n2)cc1 | 0.19 | i
CCCCCCCCCNC(=O)[C@H](NC(=O)COc1ccccc1)[C@@H]1NC(C(=O)OC)C(C)(C)S1 (some centres not stated) | -6.3 | -6.3*
CC1(c2ccc3ccccc3c2)NC(=O)N(CC(=O)Nc2cccc(S(=O)(=O)N3CCOCC3)c2)C1=O (configuration not stated) | 0.01 | i
O=[N+]([O-])c1cnc(Sc2ccncn2)s1 | x | i
Cc1ccc(S(=O)(=O)NCC(=O)OCC(=O)c2c(N)n(C)c(=O)n(C)c2=O)cc1 | x | i
O=C(Cn1nnc(-c2cccc(C(F)(F)F)c2)n1)N1CCCCCC1 | 12* | i
CCn1c(COc2cc(C)ccc2C(C)C)nnc1SCC(=O)Nc1nccs1 | 2.3 | i
CCOC(=O)COc1nc(-c2ccco2)cc(-c2ccco2)c1C#N | x | i
O=C1OCCC1Sc1nc2ccccc2c(=O)n1-c1ccc(F)cc1 (configuration not stated) | x | i
COc1ccccc1N1CCN(CCC(=O)Nc2ccc(F)cc2)CC1 | x | i
CNC(=O)CSc1nnc(-c2ccncc2)n1Cc1ccccc1 | x | i
Cc1noc(C)c1CSCC(=O)N(C)CC(=O)Nc1ccc(Cl)c(C(F)(F)F)c1 | 1 | i
O=C(O)c1ccc(N=Nc2c(O)[nH]c3ccc(Br)cc23)cc1 | 2.3 | i
CCOC(=O)C1CCCN(C(=O)c2cc3c(OC)c(OC)c(OC)cc3[nH]2)C1 (configuration not stated) | x | i
COc1ccc(-c2csc3ncnc(N4CCN(S(=O)(=O)c5ccc(Cl)s5)CC4)c23)cc1 | -7.5 | -7.5*
CCN(Cc1ccccc1)C(=O)CCS(=O)(=O)c1ccc2c(c1)CCN2C(C)=O | 1.6 | i
COc1cc(CN2CCN(C(=O)c3cccc4ccccc34)CC2)cc(OC)c1O | x | i
COc1ccc(-c2oc3c(CC=C(C)C)c(O[C@@H]4O[C@H](CO)[C@@H](O)[C@H](O)[C@H]4O)cc(O)c3c(=O)c2O[C@@H]2O[C@@H](C)[C@H](O)[C@@H](O)[C@H]2O)cc1 | x | i
COc1ccc(-c2cn[nH]c2-c2ccc(O)cc2O)cc1 | x | i
CCN1CCN(CCCNC(=O)c2ccccc2NC(=O)C2=C(C)OCCS2)CC1 | 0.27 | i
CC1(C)CC1C(=O)Nc1ccc([N+](=O)[O-])cc1Br (configuration not stated) | 1.4 | i
COc1cc(NC(=O)c2cccs2)c(OC)cc1NC(=O)Nc1ccc(F)cc1 | x | i
SMILES | KCNQ2 pot | KCNQ2 inh
COC(=O)C(Cc1ccccc1)NC(=O)COc1ccc(C(C)(C)C)cc1 (configuration not stated) | -5.6 | -5.6*
O=C(NC(=S)NCc1cccnc1)c1cc2ccccc2o1 | 0.85 | i
O=[N+]([O-])c1ccc2c(c1)C=C1CCCCC1(N1CCCCC1)O2 (configuration not stated) | -5.7 | -5.7*
COc1ccc2c(c1)C(C)CC(C)(C)N2C(=O)Nc1ccccc1 (configuration not stated) | x | i
CCCC(O)(c1ccc(OC)cc1)C(CN1CCOCC1)c1ccc(Cl)cc1 (configuration not stated) | 5.2 | i
O=C(Nc1ccccc1Cl)c1ccc(-c2ccccn2)s1 | x | i
COc1ccc(C(=O)Nc2ccccc2C(=O)N/N=C/c2cccc3ccccc23)cc1 | -5.8 | -5.8*
CC1CCN(C(=O)C(Cc2ccccc2)n2cccc2)CC1 (configuration not stated) | x | i
Cc1cc(Cl)n2c(nc3cc(F)c(F)cc32)c1C#N | -13 | -13*
Cc1ccc(C(=O)Nc2nc(-c3ccccc3)c(-c3ccccc3)o2)cc1 | 8.4* | i
CC1CCN(CC(O)CN2c3ccccc3Sc3ccccc32)CC1 (configuration not stated) | x | i
COC(CNc1ncnc2c1cnn2C)OC | 0.15 | i
COc1ccccc1/C=C1\N=C(C(C)(C)C)OC1=O | 0.44 | i
COc1ccc(-n2ncc3c(=O)n(Cc4c(F)cccc4Cl)cnc32)cc1 | x | i
CC(Oc1ccc2c3c(c(=O)oc2c1)CCCC3)C(=O)NCc1cccnc1 (configuration not stated) | 0.52 | i
COc1cccc(-n2c(SCC(=O)Nc3sc4c(c3C(N)=O)CCC4)nc3ccccc3c2=O)c1 | -6.1 | -6.1*
COc1ccc(CCN(C)C(=O)Cc2ccc(-c3ccccc3)cc2)cc1OC | x | i
COc1ccc(S(=O)(=O)N(C)CC(=O)NC2CCCCC2)cc1Cl | 0.01 | i
COc1cccc(-c2nc(CS(=O)(=O)CC(=O)NC3CCCCCC3)c(C)o2)c1 | x | i
CC(C)CCNC(=O)C1(O)c2ccccc2NC(=O)N1c1ccc(Cl)cc1 (configuration not stated) | 0.01 | i
c1ccc(Oc2cccc(OCCCCSc3ncccn3)c2)cc1 | -6.2 | -6.2*
CSc1ccc(-c2sc(Nc3cccc4ccccc34)n[n+]2-c2ccccc2)cc1 | -5.6 | -5.6*
Cc1cc(C(=O)NC2CCCCC2C)c2ccccc2n1 (configuration not stated) | x | i
Cc1ccc(-c2c(C(=O)NCc3ccc(F)cc3)oc(=O)c3ccccc23)cc1 | 9.2* | i
CC(=O)N(C1=C(Cl)C(=O)c2ccccc2C1=O)C1CCCCC1 | -5.7 | -5.7*
SMILES | KCNQ2 pot | KCNQ2 inh
O/N=C(/CCc1ccccc1)c1ccc2c(c1)OCCO2 | -5.9 | -5.9*
O=C(NN=C1CCCC1)c1ccc(O)cc1 | 2.9 | i
CCOC(=O)C1(CC2CCCCO2)CCN(C(=O)Nc2ccc(C(=O)OC)cc2)CC1 (configuration not stated) | x | i
COc1ccc(OC)c(NC(=O)c2cccc(N3C(=O)C4C5C=CC(C6CC56)C4C3=O)c2)c1 (configuration not stated) | 0.68 | i
CCN(CC)S(=O)(=O)c1ccc(N2CCOCC2)c(NC(=O)c2cc(C)cc(C)c2)c1 | -6.2 | -6.2*
CCn1c(CN2CCN(c3ccc(Cl)cc3)CC2)nc2ccccc21 | -5.6 | -5.6*
Cc1oc(-c2cccc(C(F)(F)F)c2)nc1CN1CCOCC1 | 0.11 | i
COc1cc2c(cc1OC)C(COc1ccc([N+](=O)[O-])cc1)NCC2 (configuration not stated) | 0.91 | i
COc1ccc(C2Nc3ccccc3C(=O)N2Cc2ccco2)cc1COc1ccc([N+](=O)[O-])cc1 (configuration not stated) | -6.8 | -6.8*
Cc1ccccc1-n1nc2c(c1NC(=O)c1cc3ccccc3o1)CS(=O)(=O)C2 | -7.6 | -7.6*

Compound activity from PubChem BioAssay.
